Rows were chosen to be rich in hits. Some 12% of all compounds tested hit in one or more screens of this group.
AMA1 RON2 block – AMA1-RON2 (P. falciparum) interaction inhibition. 0.2% of 360,000 active. Potency, µM (titrated, usually from 58.2 µM), inactives show at the top dose activity change, negative = inhibition, usual class: inhibitors. AID 720542. AlphaScreen AMA1-biotinylated RON2 peptide binding;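 note: 0% = vehicle wells and -100% = peptide control; nearly all actives have a fitted effect of over 45% in size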
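AMA1 (3D7) with his tag at 25 nM final met compounds first, then biotinylated RON2 peptide at 25 nM; detection used donor plus acceptor beads, 10 µg/mL apiece, read by AlphaScreen after 30 min at room temperature.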
HCV inh – inhibitors of hepatitis C virus infection | Potency, µM (series often up to 41.8 µM), without a hit: at the highest dose activity change, negative = inhibition, hits mostly inhibitors | 3.4% of 340,000 active | Huh7.5.1 HCVcc-Cre infection, luciferase reporter, 44 h | AID 651820; note: % is set by controls: 0 for no effect and ±100 for the full control effect
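Cells (1,000/well) were plated 4 h before compound, then infected with HCVcc-Cre virus (~0.5 moi). After 44 h further culture, infection was read as luciferase luminescence following a 15 min substrate incubation at room temperature.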
SARS PLpro yeast – SARS-CoV PLP inhibition in yeast; S. cerevisiae expressing SARS-CoV PLpro, growth rescue; Potency, µM (titrated, usually from 32.9 µM), for inactives: top-dose activity, positive = growth rescue, most hits filed as activators; 0.19% of 330,000 active; calls by dose curve; note: 0% is about no effect; nearly all actives have a fitted effect of over 55% in size
Pf growth 48h – P. falciparum growth inhibition at 48 hours (one generation); 5.9% of 310,000 active; Potency, µM (doses to about 28.7 µM), for the others: top-dose activity change, negative = inhibition, most hits filed as inhibitors; AID 504832; P. falciparum luciferase growth in erythrocytes, 48 h; note: % is set by controls: 0 for no effect and ±100 for the full control effect
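Firefly luciferase activity from engineered P. falciparum reports growth; inhibitors lower the luminescent signal. Cultures contained 2% hematocrit erythrocytes at 0.1% final parasitemia.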
Pf growth 96h – inhibits malaria parasite growth, 96 h; P. falciparum luciferase reporter growth, 96 h; Potency, µM (highest dose often 28.7 µM), for inactives: at the highest dose activity change, negative = inhibition, hits mostly inhibitors; 6.9% of 320,000 active; note: % is set by controls: 0 for no effect and ±100 for the full control effect
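Cell-based qHTS: luciferase-tagged P. falciparum in erythrocytes (2% hematocrit, 0.05% parasitemia final) incubated with compounds for 96 hours, 37 C, 5% CO2; luciferase detection reagent then added and luminescence measured.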
NS1 inh – blocks influenza NS1 protein function; Potency, µM (series often up to 46.1 µM), for inactives: at the top dose activity, positive = more growth; 0.4% of 270,000 active; AID 2326; calls by dose curve; note: actives are rising curves; nearly all actives have a fitted effect of over 50% in size
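OD600 was taken as the measure of yeast growth restored by compound in an NS1-expressing S. cerevisiae strain. Cells had been washed out of glucose medium and diluted 1:100 into galactose -URA medium, pH 6.0.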
* hit, by the source's call; ? = inconclusive; nt = not tested or not shown; [ ] = remark or other dose. Unless noted, calls come from the whole dose curve; as a rule, active = well fitted curve in the direction sought with a large enough effect; inconclusive = small, poorly fitted or top-dose-only effect, or another doubt; inactive = no such curve, though single readings can be large; an effect the other way counts as inactive or inconclusive. Potency is the fitted concentration of half-maximal effect.

SMILES	AMA1 RON2 block	HCV inh	SARS PLpro yeast	Pf growth 48h	Pf growth 96h	NS1 inh
CCOC(=O)c1c(S(=O)(=O)NCC(=O)Nc2cc(C)ccc2OC)c(C)n(C)c1C	5%	18%	-2%	-9%	9.3µM*	0%
CCOC(=O)c1c(NC(=O)c2cccnc2)sc(C)c1C	0%	10µM*	0%	43%	49%	3%
CCCCn1c(O)c(N=NC(=O)c2ccncc2)c2cc(Br)ccc21	-12%	-2%	0%	-16%	?	1%
CCOc1ccc(NC(=O)Nc2c(C)n(C)n(-c3ccccc3)c2=O)cc1	15%	4%	0%	-1%	-20%	-1%
COC(=O)C1=C(c2ccccc2OCc2ccccc2)C[C@@H]2CC[C@H]1N2C(=O)NCCOc1ccccc1Cl	-9%	?	0%	5.2µM*	?	nt
CC(C)c1ccc(NC(=O)C2CCC(CNC(=O)[C@@H]3Cc4ccccc4CN3)CC2)cc1 (some centres undefined)	-7%	14µM*	-3%	?	-5%	4%
CSc1nc(Cl)cc(Nc2ccc(O)cc2)n1	0%	?	-2%	205%	49%	nt
CCOC(=O)c1cn(CC)c2cc(N3CCOCC3)c(F)cc2c1=O	13%	-22%	13%	1.9µM*	14%	-3%
CCCCn1c(N)c(N(CC(C)C)C(=O)CSc2nnc(C)n2-c2ccccc2)c(=O)[nH]c1=O	-1%	10%	nt	nt	nt	nt
COc1ccc(/C=C/C(=O)C(C(N)=O)=C2SCCS2)cc1	-7%	4%	15%	-27%	-29%	-3%
N#Cc1ccc(N/N=C/c2cn(-c3ccccc3)nc2-c2ccccc2)c([N+](=O)[O-])c1	-3%	6%	-6%	?	0.52µM*	26%
Cc1ccnc(NC(=O)c2ccc([N+](=O)[O-])o2)c1	-12%	?	-12%	3%	?	-77%
O=C(O)c1cccc(N/N=C/c2cn(-c3ccccc3)nc2-c2cccs2)c1	15%	-3%	-8%	204%	66%	nt
Cn1c(-[n+]2c(-c3ccccc3)cc(-c3ccccc3)cc2-c2ccccc2)nc2cc([N+](=O)[O-])ccc21	4%	-2%	-39%	13µM*	3.3µM*	-11%
CN(CCCNC(=O)c1ccccc1F)CCCNC(=O)c1ccccc1F	0%	13%	12%	?	9.3µM*	11%
COc1ccccc1CC1/C(=N/O)C2CCN1CC2 (centres undefined)	1%	12%	12%	-5%	?	-4%
COc1ccc(/C=N/NC2=NS(=O)(=O)c3ccccc32)cc1OC	61%	12%	1%	?	?	?
Cc1cc([N+](=O)[O-])ccc1NC(=O)CN1C2CCC1CC(NC(=O)NC13CC4CC(CC(C4)C1)C3)C2 (centres undefined)	-5%	2.5µM*	0%	10µM*	23%	-2%
O=C1CCCc2cc3c(cc21)CC1(C3)Cc2cc3c(cc2C1)C(=O)CCC3	-6%	11µM*	1%	5.2µM*	?	-3%
Cc1cc(NC(=O)CCC(=O)N(Cc2ccco2)C2(C(=O)NC3CCCC3)CCC(C)CC2)no1 (centres undefined)	-5%	14µM*	5%	15µM*	?	18%
O=C(CN1c2cccc3cccc(c23)S1(=O)=O)N1CCN(c2ccccc2)CC1	20%[11.6 µM]	9%	2%	nt	nt	nt
CCOc1cc2c(cc1OCC)-n1cccc1C(c1ccc(OC)c(OC)c1)NC2 (centres undefined)	0%	?	1%	?	0%	4%
CC1(C(=O)Nc2cccc3cccnc23)CCN1Cc1ccc(-c2ccccc2)o1 (centres undefined)	80%	nt	nt	nt	nt	nt
CCOc1ccc(C(C)(C)C)cc1S(=O)(=O)n1nc(C)cc1C	24%	?	3%	4.7µM*	8.3µM*	-6%
N#Cc1ccccc1NC(=O)COC(=O)c1ccc(F)cc1F	-8%	8%	-1%	29%	51%	-1%
SMILES	AMA1 RON2 block	HCV inh	SARS PLpro yeast	Pf growth 48h	Pf growth 96h	NS1 inh
COc1ccc(-c2cccc(C3CC=CC4C3C(=O)N(Cc3ccccc3)C4c3cc(C)ccc3F)c2)cc1 (centres undefined)	nt	nt	-1%	6.6µM*	6.6µM*	-17%
COc1ccc(-n2nnnc2/C=C/Nc2cc(C(F)(F)F)ccc2OC)cc1	5%	?	-1%	?	?	3%
C=CC[n+]1cccc(-c2cc3ccc(C)cc3[nH]2)c1	-3%	-9%	1%	?	5.2µM*	0%
COC(=O)c1ccc(C2/C(=C(\O)c3ccc(OC)c(C)c3)C(=O)C(=O)N2c2cc(C)on2)cc1 (centres undefined)	3%	15%	-1%	42%	0%	24%
CCOc1ccc(C(C)(C)C)cc1S(=O)(=O)N1CC(C)OC(C)C1 (centres undefined)	13%	-14%	-2%	12µM*	nt	-68%
CCN(CC)CCCOC(=O)C(c1ccccc1)c1ccccc1	7%	0.56µM*	1%	?	?	-5%
CCn1cc(C(=O)NN)c(=O)c2cc(F)c(N3CCCCC3)cc21	26%	-5%	-1%	?	-6%	10%
O=c1cc(N2CCCCC2)c(-c2ccccc2)nn1Cc1ccc(F)cc1	-4%	?	3%	?	13µM*	-38%
O=C(Nc1ccccc1C(=O)NC1CC1)c1ccc([N+](=O)[O-])o1	-14%	?	-3%	?	10µM*	nt
COc1cccc(NC(=O)C(NCCC(C)C)c2ccccc2)c1 (centres undefined)	-9%	-20%	-7%	nt	?	-6%
CCOC(=O)C(C)n1nc(/C=C/c2ccccc2)ccc1=O (centres undefined)	13%	-4%	2%	?	?	5%
COc1cc(C(=O)NC(c2ccccc2)c2ccccc2)cc(OC)c1OC	4%	4%	-7%	?	-11%	7%
CCOc1ccc(N2C(=O)CN(O)C=C3N=c4ccccc4=C32)cc1	nt	nt	-3%	-23%	?	nt
COc1ccc(OC)c(Nc2nc(-c3sc(N)nc3C)cs2)c1	27%	?	-2%	15µM*	nt	-37%
CCOc1nc(C)cc(C)c1S(=O)(=O)c1cccc(C)c1	nt	nt	0%	-25%	0%	0%
COc1cccc(C#Cc2c(C=O)n(C)c3ccccc23)c1	203%	?	10%	13µM*	?	nt

High-throughput results (PubChem)
